The record followed here is PubChem BioAssay (NCATS).

Results filed as inconclusive are left out. A call without a number means that no potency is given here. Active and inactive are the calls of the source. Calls come from the whole dose curve; as a rule, active = well fitted curve in the direction sought with a large enough effect; inconclusive = small, poorly fitted or top-dose-only effect, or another doubt; inactive = no such curve, though single readings can be large; an effect the other way counts as inactive or inconclusive.

Cytochrome P450 3A4 (Homo sapiens), sequence (P08684 whole entry, looked up): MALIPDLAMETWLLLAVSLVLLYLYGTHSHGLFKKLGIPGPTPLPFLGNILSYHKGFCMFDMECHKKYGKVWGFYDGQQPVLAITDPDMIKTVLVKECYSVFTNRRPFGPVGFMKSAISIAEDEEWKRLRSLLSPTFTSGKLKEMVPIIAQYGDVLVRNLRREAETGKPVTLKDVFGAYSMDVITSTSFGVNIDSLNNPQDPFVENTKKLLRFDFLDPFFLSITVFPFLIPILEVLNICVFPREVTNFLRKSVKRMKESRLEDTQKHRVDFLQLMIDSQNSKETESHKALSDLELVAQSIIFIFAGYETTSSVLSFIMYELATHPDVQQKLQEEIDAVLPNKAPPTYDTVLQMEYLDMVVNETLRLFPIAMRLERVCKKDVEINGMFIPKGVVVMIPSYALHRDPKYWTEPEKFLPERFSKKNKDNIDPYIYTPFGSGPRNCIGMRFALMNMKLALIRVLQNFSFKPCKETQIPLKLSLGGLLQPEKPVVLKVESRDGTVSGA

One assay addresses Cytochrome P450 3A4 (Homo sapiens) (UniProt P08684). In words: qHTS Assay for Inhibitors and Substrates of Cytochrome P450 3A4 (AID 884). Note: nearly all actives have a fitted effect of over 50% in size. Note: potency is the fitted concentration of half-maximal effect. To be noted: recombinant CYP3A4, Luciferin-PPXE luminescence; series mostly up to 57.1 µM. Put shortly: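 20 nM human CYP3A4 with 25 uM Luciferin-PPXE (at KM) in 200 mM KPO4, preincubated 10 min with compound; NADPH regeneration started a 60 min RT reaction. Luciferin detected by luminescence, normalized to 57 uM ketoconazole as full inhibition.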
With `COC(=O)[C@@H]1C[C@@]2(O)[C@@H](O)[C@@H](O)[C@@H](O)C[C@H]2N1CC1CC1`, the Potency entry was “inactive”.

As to `COC(=O)c1cccc(C23CC4(C2)[C@H](CN(Cc2ccc(-c5ccccc5)cc2)[C@@H]4c2ccccc2)C3c2ccc(Cl)nc2)c1` (stereo partly drawn), the Potency result was “inactive”. Same read-out and setting: the result for `CC(C)=CCC/C(C)=C/CO/N=C1/C[C@@H](O)[C@@H](O)[C@@H]2[C@@H]3C(=O)N(Cc4ccc5c(c4)OCO5)C(=O)[C@H]3CC[C@H]12` reads 1580 nM (active).

In the case of `COC(=O)c1ccc(C23CC4(C2)[C@H](CN(Cc2ccc(C(F)(F)F)cc2)[C@@H]4c2ccccc2)C3c2ccc(C(F)(F)F)cc2)cc1` (stereo partly drawn), the Potency result is “inactive”.

The next assay shares this target. The assay is described as follows: qHTS Assay for Activators of Cytochrome P450 3A4 (AID 885). Note: nearly all actives have a fitted effect of over 65% in size. To be noted: recombinant CYP3A4, Luciferin-PPXE luminescence, 60 min; series mostly up to 57.1 µM. The method in brief: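 Human CYP3A4 (20 nM) with Luciferin-PPXE at 25 uM (its KM) in 200 mM KPO4; 10 min compound preincubation, then NADPH regeneration and 60 min reaction at RT. Luciferin read by luminescence; normalized to 57 uM ketoconazole full inhibition.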
In the case of `CCC1=C(OC(=O)N(CC)CC)N2C(=O)OC(=NCCOC)[C@]2(Cc2ccccc2)[C@H]2C1=CC[C@H]1C(=O)N(CC)C(=O)[C@H]12`, the Potency result is “inactive”. For `CO[C@H]1COC(=O)C/C=C\[C@H](C)[C@@H](NS(=O)(=O)c2ccc(C)cc2)COC(=O)CCC[C@@H]1C`, the activity change, positive = activation is -92.6% [at 11.4 µM] (inactive).

In the case of `CCCNC(=O)OC[C@@H]1O[C@H](CCO/N=C(\C)CCC(=O)OC[C@@H]2O[C@H](c3ccccc3)C=C[C@@H]2Oc2ccc(OC)cc2)C=C[C@@H]1Oc1ccc(OC)cc1`, the activity change, positive = activation is -87% [at 11.4 µM] (inactive).

As for `COC(=O)[C@@H]1C[C@@]2(O)[C@@H](O)[C@@H](O)[C@@H](O)C[C@H]2N1Cc1ccc(C(C)(C)C)cc1`, the Potency result was “inactive”. On the same count and under the same terms, as for `Cn1c(-c2nc(-c3ccccc3)cs2)nc2ccccc21`, the entry is “inactive”; as for `COC(=O)[C@@H]1C[C@H]2CC[C@H](O)C[C@H]2N1Cc1ccccc1OS(=O)(=O)c1ccc(C)cc1`, “inactive”; as for `CCC1=C(OC(=O)N(CC)CC)N2C(=O)OC(=NCCOC)[C@]2(Cc2ccccc2)[C@H]2C1=CC[C@H]1C(=O)N(C)C(=O)[C@H]12`, “inactive”.

On to `C#CCCCO/N=C1/C[C@@H](O)[C@@H](O)[C@@H]2[C@@H]3C(=O)N(Cc4ccccc4)C(=O)[C@H]3CC[C@H]12`, for which the activity change, positive = activation was -103% [at 11.4 µM] (inactive).

As for `CCC1=C(OC(=O)N(CC)CC)N2C(=O)OC(=NCC3CC3)[C@]2(C)[C@H]2C1=CC[C@H]1C(=O)N(CC(=O)OC)C(=O)[C@H]12`, the Potency result is “inactive”. Take `COC(=O)C/C=C\[C@@H](C)[C@@H](/C=N\O[C@@H](C)c1cn([C@H]2COC[C@H]2O)nn1)NS(=O)(=O)c1ccc(C)cc1`: the activity change, positive = activation was -71.6% [at 11.4 µM] (inactive). Consider `O=C(O)c1sccc1S(=O)(=O)Nc1ccccc1N1CCCCC1`, for which the Potency entry is “inactive”. Same read-out and setting: the result for `CCC1=C(OC(=O)N(CC)CC)N2C(=O)OC(=NCC3CC3)[C@]2(C)[C@H]2C1=CC[C@H]1C(=O)N(c3ccccc3)C(=O)[C@H]12` reads “inactive”. On the same count and under the same terms, the result for `FC(F)(F)c1ccc(CN2C[C@@H]3C(c4ccc(Cl)nc4)C4(c5cccnc5)CC3(C4)[C@H]2c2ccccc2)cc1` (stereo partly drawn) reads “inactive”.

`CC(C)=CCC/C(C)=C/CO/N=C1/C[C@@H](O)[C@@H](O)[C@@H]2[C@@H]3C(=O)N(Cc4ccc5c(c4)OCO5)C(=O)[C@H]3CC[C@H]12`: the activity change, positive = activation was -115% [at 11.4 µM] (inactive).
